A selection: hits, their analogues and other compounds. The true share with any hit is near 1.1%.
VLA-4 inh = inhibition in human VLA-4 binding assay, primary screen, VLA-4 allosteric modulator project, MLPCN library, flow cytometry, VLA-4 expressing cells | Integrin alpha-4 (Homo sapiens), P13612 | ligand binding flow cytometry | inhibition, % (about 7 µM as worked out from the volumes in the protocol) | 330,000 tested, 0.2% active | AID 2557, 2010; in the data active = inhibition above about 50%
Target sequence (P13612 whole entry, looked up): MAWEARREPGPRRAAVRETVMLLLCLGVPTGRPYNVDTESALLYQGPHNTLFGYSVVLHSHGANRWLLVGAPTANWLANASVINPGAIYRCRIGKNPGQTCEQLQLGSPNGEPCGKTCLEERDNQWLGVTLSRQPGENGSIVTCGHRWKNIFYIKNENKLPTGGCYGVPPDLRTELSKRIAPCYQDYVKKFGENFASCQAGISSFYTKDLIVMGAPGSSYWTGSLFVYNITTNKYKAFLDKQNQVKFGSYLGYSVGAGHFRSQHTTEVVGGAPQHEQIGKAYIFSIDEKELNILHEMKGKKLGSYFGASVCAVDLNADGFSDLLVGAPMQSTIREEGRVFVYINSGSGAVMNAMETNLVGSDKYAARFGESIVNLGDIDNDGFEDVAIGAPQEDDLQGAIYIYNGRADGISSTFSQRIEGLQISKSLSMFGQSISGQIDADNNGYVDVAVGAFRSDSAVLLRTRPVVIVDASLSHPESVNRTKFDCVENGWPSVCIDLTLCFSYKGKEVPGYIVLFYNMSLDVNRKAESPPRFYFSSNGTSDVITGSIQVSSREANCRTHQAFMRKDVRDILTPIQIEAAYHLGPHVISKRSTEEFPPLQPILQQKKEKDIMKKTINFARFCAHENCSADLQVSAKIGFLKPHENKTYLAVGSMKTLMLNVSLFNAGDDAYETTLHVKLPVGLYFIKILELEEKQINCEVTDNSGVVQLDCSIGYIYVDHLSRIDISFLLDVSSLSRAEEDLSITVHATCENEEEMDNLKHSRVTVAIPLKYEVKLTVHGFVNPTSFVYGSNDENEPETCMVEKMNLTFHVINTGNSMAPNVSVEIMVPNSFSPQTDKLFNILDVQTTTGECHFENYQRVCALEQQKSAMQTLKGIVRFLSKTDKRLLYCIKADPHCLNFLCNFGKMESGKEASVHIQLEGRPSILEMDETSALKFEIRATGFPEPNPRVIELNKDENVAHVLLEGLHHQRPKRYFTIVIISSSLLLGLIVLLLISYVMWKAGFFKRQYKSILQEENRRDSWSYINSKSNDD
MEP2-GFP yeast = modulators of MEP2-GFP levels in yeast, primary screen, S. cerevisiae, multiplex flow cytometry, MLPCN library; 330,000 tested, 0.51% active; S. cerevisiae MEP2-GFP strain, 3 h; 100% = DMSO control level; GFP response vs DMSO, % at 10 µM;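 active = GFP response versus DMSO above a set limit, roughly screen mean plus 3 SD, cut at about 180% in these data; inconclusive = fewer than 70 cells counted for a yeast strain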;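 also: median GFP fluorescence of the barcode-gated MEP2-GFP cells per well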
RPL19A TOR yeast = RPL19A-GFP expression modulators in yeast, primary screen, cell-based, S. cerevisiae, multiplex flow cytometry, MLPCN; S. cerevisiae RPL19A-GFP strain, 3 h; hits give low values; percent response vs DMSO, % at 10 µM; 330,000 tested, 0.3% active; AID 2025, 2009;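 active = percent response vs DMSO below 50%; inconclusive = fewer than 70 events counted for the yeast strain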;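 also: median channel GFP fluorescence of the barcoded RPL19A-GFP strain; ratio of sample median GFP to plate DMSO average so 100% = DMSO; lower means less RPL19A-GFP as with rapamycin TOR inhibition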
LAP4-GFP MLPCN = modulators of LAP4-GFP expression in yeast, primary screen, S. cerevisiae, multiplex flow cytometry, MLPCN library. 3 h; median GFP as percent of DMSO wells. GFP response vs DMSO, % at 10 µM. 320,000 tested, 0.34% active. AID 2023, 2009;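 active = GFP response vs DMSO above a set limit, about the screen mean plus 3 SD, cut at about 150% in these data; inconclusive = under 70 cell events counted for the yeast strain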
CIT2 TOR yeast = modulators of CIT2-GFP expression in yeast, primary screen, S. cerevisiae, GFP fusion, multiplex flow cytometry, MLPCN library; S. cerevisiae CIT2-GFP strain, 3 h; 100 means same as DMSO wells; 320,000 tested, 0.065% active; AID 2029, 2009; GFP response vs DMSO, % at 10 µM;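 active = GFP response relative to DMSO above a set limit, near the screen mean plus 3 SD, cut at about 150% in these data; inconclusive = Fewer than 70 cells measured for a yeast strain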;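 also: ratio of well median GFP fluorescence to mean of DMSO wells on the plate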
AGP1-GFP MLPCN = modulators of AGP1-GFP expression in yeast TOR pathway, primary screen, cell-based, multiplex flow cytometry, S. cerevisiae, MLPCN library | GFP response vs DMSO, % at 10 µM | AID 2066, 2009 | 320,000 tested, 0.02% active | 3 h; GFP as percent of DMSO wells;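 active = GFP response relative to DMSO above a set limit, near screen average plus 3 SD, cut at about 150% in these data; inconclusive = fewer than 70 cells counted for the yeast strain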;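 also: median GFP channel fluorescence of the gated AGP1 strain per well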
The depositor's hits bear a star; ? = inconclusive; . = no result shown; + = active, no number; [ ] = dose if it differs, or a comment.

SMILES | VLA-4 inh | MEP2-GFP yeast | RPL19A TOR yeast | LAP4-GFP MLPCN | CIT2 TOR yeast | AGP1-GFP MLPCN
Cc1ccc(S(=O)(=O)NCC(=O)Nc2ccc(C(F)(F)F)cc2)cc1 | 0 | 173 | 41*[may fluoresce violet] | 99 | ? | .
Cc1oc2c(CN3CCCC(C)C3)c(O)ccc2c(=O)c1-c1ccccc1 (centres undefined) | 7 | 253* | 50 | 99 | 94 | 56
COc1cccc2cc(C(=O)N3CCN(C/C=C/c4ccccc4)CC3)c(=O)oc12 | 2 | 219* | 81 | 106 | 63 | 89
CC(=O)C1=C(O)C(=O)N(CCC(=O)O)C1c1cccc(F)c1 (centres undefined) | 16 | 200*[may fluoresce violet] | 69 | 91 | ? | 21
COc1ccc(CN(C(=O)c2snc(C(N)=O)c2N)C(C(=O)NC2CCCC2)c2cc(OC)ccc2OC)cc1 (centres undefined) | 5 | 302*[may fluoresce violet] | 41*[may fluoresce violet] | 74 | ? | ?
CC(C)Oc1ccccc1C1Nc2ccccc2C(=O)N1c1ccc2c(c1)OCCO2 (centres undefined) | 6 | 210*[may fluoresce violet] | 52 | 80 | ? | .
CC1CCN(S(=O)(=O)N2CCC(C(=O)NC3CCCC3)CC2)CC1 | 18 | 102 | 94 | 101 | 89 | 90
COc1cc(NC(=O)c2ccccc2)ccc1NC(=O)c1cc2ccccc2o1 | 4 | 207* | 107 | 133 | 145 | 95
C=C(Cl)COc1ccc2c(C)cc(=O)oc2c1 | 3 | 111 | 102 | 120 | 100 | 106
O=C(CCC(=O)N/N=C/c1cc(Cl)cc(Cl)c1O)NCc1ccccc1 | -2 | 364*[may fluoresce violet] | 75 | 100 | ? | 22
Cc1cc(C2(O)C(=O)Nc3ccccc32)ccc1F (centres undefined) | -17 | 121 | 106 | 95 | 113 | 109
C[C@]12C=CC(=O)C=C1CCC1C2CC[C@@]2(C)C1CCC21OCCO1 (some centres undefined) | 0 | 91 | 98 | 89 | 105 | 94
CCS(=O)(=O)c1ccc(O)c(NC(=O)c2ccc(S(=O)(=O)N3CCCCCC3)cc2)c1 | -8 | 97 | 94 | 96 | 90 | 99
COC(=O)Cc1ccc(OCc2ccc(Cl)nc2)cc1 | -4 | 74 | 75 | 163* | 57 | 76
COCCCN(C(=O)CC1OC(=O)c2ccccc21)c1c(N)n(Cc2ccccc2)c(=O)[nH]c1=O (centres undefined) | 0 | 122 | 109 | 88 | . | 100
CCc1ccccc1NC(=O)COC(=O)C1C2CC3OC(=O)C1C3C2 (centres undefined) | 3 | 754*[may fluoresce violet] | 49*[may fluoresce violet] | 101 | ? | 24
Cc1ccc(CC(=O)NCC(O)c2ccccc2)cc1 (centres undefined) | 38 | 284*[may fluoresce violet] | 46*[may fluoresce violet] | 85 | ? | ?
CCN1/C(=C/C=C/c2oc3ccc4ccccc4c3[n+]2CC)Oc2ccc3ccccc3c21 | . | +[may fluoresce green] | 392 | +[may fluoresce green] | +[may fluoresce green] | .
COC(=O)c1ccc(N(CC(=O)NC2CCCCC2)C(=O)CNC(=O)c2ccco2)cc1 | -9 | 94 | 99 | 92 | 105 | 97
COC(=O)c1c(C(=O)OC)c(-c2ccccc2)n2c1CS(=O)(=O)C2 | -3 | 100 | 102 | 100 | 101 | 97
CCOC(=O)c1c(C)[nH]c(C)c1S(=O)(=O)N1CCCCC1 | 15 | 103 | 100 | 93 | 99 | 98
O=C(N/N=C/c1ccc(-c2ccc(Br)cc2)o1)c1ccc2c(c1)OCO2 | 5 | 91 | 92 | 162* | 84 | 90
CCN(CC)c1ccc(NC2=C(Cl)C(=O)c3ccccc3C2=O)cc1 | 54* | 90 | 92 | 99 | 88 | 92
Cc1cccc(NC(=O)C2CCCN(S(=O)(=O)c3ccc4c(c3)oc(=O)n4C)C2)c1 (centres undefined) | 14 | 202*[may fluoresce violet] | 45*[may fluoresce violet] | 93 | ? | ?
